Shown are actives, neighbours in structure and some others; about 2% of the full set was active somewhere.
TRb-SRC2 inh = qHTS for Inhibitors of the Interaction of Thyroid Hormone Receptor and Steroid Receptor Coregulator 2; Thyroid hormone receptor beta (Homo sapiens), P10828; TRbeta-SRC2 peptide binding, fluorescence polarization; receptor liganded with 1 µM T3; Potency, µM (highest dose often 106 µM), inactives show at the highest dose activity change, negative = inhibition, most hits filed as inhibitors; actives 0.065% (n = 280,000);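 note: potency is the fitted concentration of half-maximal effect; plate controls were bound peptide for no effect and peptide without receptor for full effect; nearly all actives have a fitted effect of over 50% in size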
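Fluorescence polarization of 20 nM Texas Red SRC2 peptide with 0.6 uM human TRb ligand-binding domain, in Tris buffer with 1uM T3 and 5% DMSO. Incubated 5 hr ambient; normalized to unbound and bound controls.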
HTT aggregate = qHTS Multiplex Assay to Identify Dual Action Probes in a Cell Model of Huntington: Aggregate Formation (GFP); PC12 HttQ103-GFP aggregates, Acumen cytometry, 40 h; actives 1.1% (n = 220,000); Potency, µM (titrated, usually from 46.1 µM), without a hit: at the top dose activity change, negative = inhibition, usual class: inhibitors; note: potency is the fitted concentration of half-maximal effect; % is set by controls: 0 for no effect and ±100 for the full control effect; nearly all actives have a fitted effect of over 60% in size
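Aggregate formation scored by laser-scanning cytometer (488 excitation, 500–530 emission) in lysed PC12 cells expressing Q103-GFP after 100 nM tebufenozide induction; library tested in dose series, with ATPLite reagent added in the multiplex.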
TexasRed fluor = Total Fluorescence Counterscreen for Inhibitors of the Interaction of Thyroid Hormone Receptor and Steroid Receptor Coregulator 2 | actives 0.29% (n = 280,000) | Potency, µM (top dose mostly 106 µM), for inactives: at the top dose fluorescence change, negative = quenching | TRb/SRC2 Texas Red total fluorescence interference | AID 1479, 2009; active = well fitted curve in either direction with a large enough effect; inconclusive = small, poorly fitted or top-dose-only effect; note: potency is the fitted concentration of half-maximal effect; % is set by controls: 0 for no effect and ±100 for the full control effect
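Human TRβ ligand-binding domain (0.6 uM) and Texas Red SRC2 peptide (20 nM) in Tris buffer with 1 uM T3 and 5% DMSO were incubated with pinned compound for 5 hr at ambient temperature. Total fluorescence was computed as S + 2P (555/632 nm).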
JMJD2E inh = qHTS Assay for Inhibitors of Human Jumonji Domain Containing 2E (JMJD2E). Potency, µM (doses to about 57.1 µM), inactives show top-dose activity change, negative = inhibition, hits mostly inhibitors. AID 2147, 2009. Lysine-specific demethylase 4E (Homo sapiens), B2RXH2. actives 1.6% (n = 230,000). JMJD2E catalytic domain, FDH-coupled NADH fluorescence (FDH is formaldehyde dehydrogenase);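 note: potency is the fitted concentration of half-maximal effect; 0% = wells with enzyme and -100% = buffer wells without enzyme; nearly all actives have a fitted effect of over 50% in size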
Target sequence (B2RXH2 1-337 limits assumed): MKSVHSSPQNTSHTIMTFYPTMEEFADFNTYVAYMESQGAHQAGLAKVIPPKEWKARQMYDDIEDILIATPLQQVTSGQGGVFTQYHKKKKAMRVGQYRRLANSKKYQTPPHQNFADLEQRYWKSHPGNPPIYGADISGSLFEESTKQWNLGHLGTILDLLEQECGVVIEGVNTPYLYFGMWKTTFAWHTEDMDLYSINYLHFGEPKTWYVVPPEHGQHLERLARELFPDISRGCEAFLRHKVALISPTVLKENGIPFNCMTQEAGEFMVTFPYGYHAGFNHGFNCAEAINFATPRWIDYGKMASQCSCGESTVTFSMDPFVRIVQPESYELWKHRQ
HTT cytoprotect = qHTS Multiplex Assay to Identify Dual Action Probes in a Cell Model of Huntington: Cytoprotection (ATP); PC12 HTT-Q103 induced, cytoprotection, ATP luminescence, 40 h; Potency, µM (series often up to 56.4 µM), for the others: cytoprotection (ATP increase), actives largely listed as activators; actives 0.14% (n = 230,000); AID 1471, 2008; note: potency is the fitted concentration of half-maximal effect; % of control where 0% means no effect; nearly all actives have a fitted effect of over 45% in size
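ATP quantification (ATPlite) reports survival of PC12 cells in which tebufenozide, 100 nM final, switches on Htt exon 1 with 103 glutamines linked to GFP; compounds are titrated.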
Coupling enz = qHTS Assay for Inhibitors of Fructose-1,6-bisphosphate Aldolase from Giardia Lamblia: Coupling assay counterscreen; activity change, negative = inhibition, % at 58.2 µM, hits read low; coupling enzyme system counterscreen, AmpLite Red fluorescence; actives 0.67% (n = 290,000); in the data active = activity change below about -30%; note: % is set by controls: 0 for no effect and ±100 for the full control effect
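Coupling enzymes only (glyceraldehyde-3-phosphate) + compound, at 57.5 uM final, 10 min RT; add substrate/coupling/AmpLite Red mix, 20 min RT; fluorescence ex 525/em 598 nm. Actives flag coupling-system interference.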
* hit, by the source's call; ? = inconclusive; / = not tested or not shown; [ ] = remark or other dose. Unless noted, calls come from the whole dose curve; as a rule, active = well fitted curve in the direction sought with a large enough effect; inconclusive = small, poorly fitted or top-dose-only effect, or another doubt; inactive = no such curve, though single readings can be large; an effect the other way counts as inactive or inconclusive.

SMILES | TRb-SRC2 inh | HTT aggregate | TexasRed fluor | JMJD2E inh | HTT cytoprotect | Coupling enz
Cc1ccccc1Nc1ncnc2c1cnn2-c1ccccc1 | 1% | ? | 5% | 8% | -29%[10 µM] | -5
COc1ccc(NS(=O)(=O)c2ccc(N3CCCC3=O)cc2)cn1 | -9% | ? | 2% | -3% | -53% | -3
CCN(CC)c1ccc(NC(=O)c2cc(OC)cc(OC)c2)c(C)c1 | 4% | 3.2µM* | 1% | -11% | -113%[0.074 µM] | 0
O/C(=C\c1nc2ccccc2nc1/C=C(\O)c1ccccc1)c1ccccc1 | -4% | ? | -1% | 18% | 19% | -48*
Nc1ccc(/C=C/c2ccc3ncccc3c2)cc1 | -8% | 12%[9.22 µM] | -13% | -4% | 5%[10 µM] | -2
CC(C)C[C@H](NC(=O)[C@@H]1Cc2ccccc2CN1C(=O)OC(C)(C)C)C(=O)NCC1CCC(C(=O)O)CC1 (some centres undefined) | 6% | 18%[9.22 µM] | -4% | 25µM* | 12%[10 µM] | 1
NC(N)=NCCCC(=O)O | / | / | / | / | 11%[10 µM] | /
CCOC(=O)c1c(NC(=O)CN2CCN(C(=O)c3ccco3)CC2)sc2c1CCCC2 | 7% | 25µM* | -2% | ? | 18%[10 µM] | 0
O=c1cc(-c2ccccc2)oc2c(O)c(O)ccc12 | 5% | / | -5% | 7.9µM* | -205% | -9
CC1(C)CC(=O)C(C=NCC(N)=O)=C(O)C1 | 4% | 11µM* | -4% | ? | -63% | 1
CN(NS(=O)(=O)c1ccc(Cl)cc1)c1nc(C(F)(F)F)nc2ccccc12 | -4% | 10µM* | -1% | 3% | -56% | 8
CCc1ccccc1Nc1cc(C(=O)NCCCN(C)C2CCCCC2)c2ccccc2n1 | 4% | / | -2% | / | / | /
NS(=O)(=O)c1ccc(N/N=C/c2ccc(O)c(O)c2O)c([N+](=O)[O-])c1 | 2% | -21%[9.22 µM] | ? | 2.8µM* | 1%[10 µM] | -46*
Cc1n[nH]c(C)c1Sc1ccccc1N=Cc1cc(Cl)cc([N+](=O)[O-])c1O | 1% | 1% | 12% | 5% | 16%[10 µM] | -7
CCOc1ccc(S(=O)(=O)Nc2cc3c(C(=O)OC)c(COC)oc3c3ccccc23)cc1 | -6% | / | -2% | / | / | /
O=C(O)c1nnsc1COCc1ccccc1 | / | / | / | / | -2%[10 µM] | /
COc1cc(OC)c(NC(=O)C2CCCN(c3ncnc4c3nc3n4CCCCC3)C2)cc1Cl (centres undefined) | -8% | / | 18µM*[quencher] | / | / | /
O=C1c2cccc3c(O)ccc(c23)C(=O)N1Cc1ccccc1 | -3% | 10µM* | 2% | -1% | -34% | 9
COc1ccc(N2CCN(CCCNC(=O)c3sc4ncccc4c3-n3cccc3)CC2)cc1 | 7% | / | -2% | / | / | /
Cc1cc(-c2ccc(N=Nc3ccc4c(S(=O)(=O)O)cc(S(=O)(=O)O)c(N)c4c3O)c(C)c2)ccc1N=Nc1ccc2c(S(=O)(=O)O)cc(S(=O)(=O)O)c(N)c2c1O | 25µM* | -8% | 18µM*[fluorescent] | ? | 26% | -38*
Cc1ccc(NC(=O)CSCn2nnc3c(=O)[nH]c(Cc4ccc(F)cc4)nc32)c(C)c1 | -8% | / | 0.32µM*[quencher] | / | / | /
CCCCCCN(C(=O)CCCCCN1C(=O)NC(C2CC2)C(C(=O)OCc2ccccc2)=C1C)C(C(=O)NCCCC)c1ccc(OCC(=O)OC)c(C(=O)OC)c1 (centres undefined) | 8% | / | 6% | 5% | -2% | -1
Cc1ccc(-c2noc(CCC(=O)NC3CCCc4ccccc43)n2)cc1 (centres undefined) | -13% | 3.2µM* | 2% | 4% | / | 0
Cc1cc2cc(C(c3nnnn3C(C)(C)C)N(Cc3ccco3)CC3CCCO3)c(=O)[nH]c2cc1C (centres undefined) | -2% | 6% | -4% | ? | -36% | /
CC(C)c1ccc(S(=O)(=O)/N=C2/C=C(Sc3ncn[nH]3)C(=O)c3ccccc32)cc1 | -19% | 3.5µM* | 1% | 1% | -98%[10 µM] | -92*
CN1CCc2c(sc3c2C(=O)NC(c2ccccc2)N3)C1 (centres undefined) | -14% | 6% | 16% | ? | / | -22

Compound activity as filed in PubChem BioAssay.
